Consider seven compounds from PubChem BioAssay.

Some of the results follow. Inconclusive results are not listed. Calls of active or inactive are those of the source.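 How the source made its calls, unless noted: active means thallium entry rate above the same plate's blocked-transporter control wells by more than 3 SD; inconclusive means the two repeat wells disagree; inactive means the rest.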

A short description of test [1]: inhibitors of TNFa-induced NFkB p65 translocation, primary screen, imaging, HUVEC, MLSMR starter and 10KST1 sets (AID 438;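 active means inhibition above 20% together with a positive visual image hit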;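 further: compound added about 3h40 before a 20 min TNFalpha stimulation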;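 on inhibition: signal is the nuclear over cytoplasmic p65 intensity ratio per well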). As to conditions: HUVEC TNFa-induced p65 nuclear translocation; cell count: measured here: nuclei count (cytotoxicity indicator), at 2.08 µM; inhibition: at 2 µM, stronger effect = higher value, 0% TNFa-plus-vehicle, 100% no-TNFa wells.
Test [2] in a line: reduction of polyQ htt aggregates in cells – imaging, exon1htt(103Q)mCFP cells, high-content imaging, primary screen (AID 483;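 active means visual image review flags a hit and inhibition of aggregation exceeds 20%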;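 further: compound exposure lasted 3 days before fixation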;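 on nuclei count: percent of the per-plate median nuclei count of sample wells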). As to conditions: exon1htt(103Q)mCFP cell line, aggregate imaging, at 2 µM; inhibition of aggregation: stronger effect = higher value; nuclei count: measured here: cell count, toxicity.
The nature of test [3]: endothelial E-selectin expression blockers – imaging, HUVEC, immunofluorescence, MLSMR starter and 10KST1 sets, primary screen (AID 487;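 active means visually confirmed hit in the image check and inhibition above 20%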;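 on inhibition: signal is fraction of cell area covered by stained E-selectin grains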;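 on nuclei count: 100% = median nuclei count of all wells on the same plate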). As to conditions: HUVEC TNFalpha-induced E-selectin immunofluorescence imaging, at 2 µM; inhibition: stronger effect = higher value; nuclei count: measured here: cell number, toxicity.
Test [4] can be described thus: Primary imaging screen for DUSP6 inhibitors that restore phospho-Erk in transfected HeLa cells, chemical complementation (AID 609;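 active means compounds giving at least 50% inhibition in the cell-based MKP-3 phosphatase rescue imaging test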;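 on inhibition: phospho-Erk level distribution per well compared with pooled transfected vehicle control wells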). To be noted: HeLa MKP-3 transfected, phospho-Erk imaging KS statistic, at 10 µM, cells stimulated with TPA for 15 min.
In test [5] the target is Dual specificity protein phosphatase 6 (Homo sapiens) (UniProt Q16828). The test is described as above. To be noted: HeLa MKP-3 transfected, phospho-Erk imaging KS statistic; at 10 µM; stronger effect = higher value; cells stimulated with TPA for 15 min.
Chain of Dual specificity protein phosphatase 6 (Homo sapiens) (Q16828 whole entry, looked up): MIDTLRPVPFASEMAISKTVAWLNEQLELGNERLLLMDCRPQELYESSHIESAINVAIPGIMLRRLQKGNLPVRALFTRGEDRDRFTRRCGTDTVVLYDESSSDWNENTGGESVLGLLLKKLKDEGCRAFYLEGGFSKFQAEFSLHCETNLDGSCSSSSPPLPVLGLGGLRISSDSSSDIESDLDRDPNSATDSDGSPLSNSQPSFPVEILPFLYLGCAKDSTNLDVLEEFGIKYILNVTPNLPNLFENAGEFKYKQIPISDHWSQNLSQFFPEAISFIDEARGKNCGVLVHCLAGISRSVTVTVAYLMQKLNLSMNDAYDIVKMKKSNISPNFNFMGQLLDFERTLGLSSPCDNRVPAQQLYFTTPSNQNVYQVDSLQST
Test [6] concerns the target Voltage-gated potassium channel subunit beta-2 (Rattus norvegicus) (UniProt P62483). Briefly: inhibitors of rat Kvbeta2 reductase activity – biochemical, NADPH fluorescence, primary screen (AID 622;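 active means fluorescence slope higher than the sample average by over 3 SD, cut at about -0.22 in these data, passing the limit was not always enough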;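 further: slope of raw intensity against log time taken from 70 to 1610 s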). As to conditions: recombinant KvBeta, 4-cyanobenzaldehyde reduction, at 10 µM, stronger effect = higher value.
The target is the same in test [7]. The experiment in a line: enhancers of rat Kvbeta2 NADPH turnover – biochemical, NADPH fluorescence, primary screen (AID 623;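 active means NADPH fluorescence slope more negative than the mean of all samples by about 3 SD, 99.7% confidence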;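 further: fluorescence intensity change per second fitted from 20 to 320 s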). As to conditions: Recombinant KvBeta, NADPH fluorescence decrease slope, 10 min; at 10 µM; stronger effect = lower value.
Test [8] deals with Muscarinic acetylcholine receptor M4 (Homo sapiens) (UniProt P08173). Briefly: M4-linked GIRK flux change, two-sided – cell-based, HEK293 M4/GIRK, thallium flux, BTC-AM, M4 allosteric agonist project, primary screen (AID 625;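 active means fluorescence slope after compound addition differing from the mean of all tested samples at 99.7% confidence, mostly higher but some lower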;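 further: thallium influx through GIRK channels coupled to M4 in HEK293 cells with BTC-AM dye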). To be noted: at 10 µM, actives lie on both sides.
Chain of Muscarinic acetylcholine receptor M4 (Homo sapiens) (P08173 whole entry, looked up): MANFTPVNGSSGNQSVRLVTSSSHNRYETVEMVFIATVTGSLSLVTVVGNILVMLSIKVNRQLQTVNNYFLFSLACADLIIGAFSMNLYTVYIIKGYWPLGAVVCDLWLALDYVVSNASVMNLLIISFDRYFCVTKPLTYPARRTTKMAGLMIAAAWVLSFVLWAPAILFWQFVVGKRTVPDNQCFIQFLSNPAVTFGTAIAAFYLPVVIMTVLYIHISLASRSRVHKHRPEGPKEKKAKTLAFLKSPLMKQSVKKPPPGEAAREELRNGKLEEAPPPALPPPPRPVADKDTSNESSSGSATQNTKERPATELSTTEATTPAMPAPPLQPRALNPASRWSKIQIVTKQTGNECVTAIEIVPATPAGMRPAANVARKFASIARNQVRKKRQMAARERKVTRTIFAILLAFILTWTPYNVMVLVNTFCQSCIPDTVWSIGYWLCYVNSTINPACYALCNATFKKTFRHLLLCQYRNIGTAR
Test [9] is described as follows: inhibitors of larval lipid processing in zebrafish, primary screen, whole organism, PED6 fluorescence, gall bladder and intestine (AID 686;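 active means a full or partial loss of lipid-probe fluorescence in the fish gall bladder, intestine or both, judged by eye; inactive means no fluorescence loss, or compound toxic to the fish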;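 further: larvae 5 to 7 days old with five fish per well; signal comes from phospholipase A2 cleavage of quenched PED6 carried via bile; overnight exposure to compound and PED6 before scoring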). As to conditions: Zebrafish larvae PED6 lipid processing, fluorescence scoring; screened at 20 µM (by protocol).
Test [10] has as its target Solute carrier family 12 member 5 (Homo sapiens) (UniProt Q9H2X9). The experiment in a line: retest of KCC2 transport modulators without sodium – cell-based, HEK293 KCC2, thallium flux, secondary assay, confirmation (AID 1713;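 active means thallium flux slope above the same plate's solvent-only control mean plus 3 SD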). As to conditions: FluoZin2 fluorescence, at 10 µM, stronger effect = higher value.
A short description of another test: PubChem AID 1714.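 Further: raw slope of fluorescence over initial fluorescence between 10 and 20 s after thallium.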 As to conditions: HEK293-KCC2 + bumetanide/ouabain, thallium flux FluoZin2; at 10 µM; stronger effect = higher value.
The target of test [11] is Solute carrier family 12 member 5 (Homo sapiens) (UniProt Q9H2X9). The experiment in a line: retest of KCC2 transport modulation, ouabain-free – cell-based, HEK293 KCC2, thallium flux, FluoZin2, secondary assay 2, confirmation (AID 1715;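 active means thallium flux slope more than 3 SD above or below the plate's solvent-only control mean, mostly below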;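 further: raw slope with 0.1% DMSO as baseline and bumetanide as block control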). To be noted: HEK293-KCC2, thallium flux FluoZin2 fluorescence; at 10 µM; actives lie on both sides; F/F0 rise rate, 10–20 s post-thallium.
Chain of Solute carrier family 12 member 5 (Homo sapiens) (Q9H2X9 whole entry, looked up): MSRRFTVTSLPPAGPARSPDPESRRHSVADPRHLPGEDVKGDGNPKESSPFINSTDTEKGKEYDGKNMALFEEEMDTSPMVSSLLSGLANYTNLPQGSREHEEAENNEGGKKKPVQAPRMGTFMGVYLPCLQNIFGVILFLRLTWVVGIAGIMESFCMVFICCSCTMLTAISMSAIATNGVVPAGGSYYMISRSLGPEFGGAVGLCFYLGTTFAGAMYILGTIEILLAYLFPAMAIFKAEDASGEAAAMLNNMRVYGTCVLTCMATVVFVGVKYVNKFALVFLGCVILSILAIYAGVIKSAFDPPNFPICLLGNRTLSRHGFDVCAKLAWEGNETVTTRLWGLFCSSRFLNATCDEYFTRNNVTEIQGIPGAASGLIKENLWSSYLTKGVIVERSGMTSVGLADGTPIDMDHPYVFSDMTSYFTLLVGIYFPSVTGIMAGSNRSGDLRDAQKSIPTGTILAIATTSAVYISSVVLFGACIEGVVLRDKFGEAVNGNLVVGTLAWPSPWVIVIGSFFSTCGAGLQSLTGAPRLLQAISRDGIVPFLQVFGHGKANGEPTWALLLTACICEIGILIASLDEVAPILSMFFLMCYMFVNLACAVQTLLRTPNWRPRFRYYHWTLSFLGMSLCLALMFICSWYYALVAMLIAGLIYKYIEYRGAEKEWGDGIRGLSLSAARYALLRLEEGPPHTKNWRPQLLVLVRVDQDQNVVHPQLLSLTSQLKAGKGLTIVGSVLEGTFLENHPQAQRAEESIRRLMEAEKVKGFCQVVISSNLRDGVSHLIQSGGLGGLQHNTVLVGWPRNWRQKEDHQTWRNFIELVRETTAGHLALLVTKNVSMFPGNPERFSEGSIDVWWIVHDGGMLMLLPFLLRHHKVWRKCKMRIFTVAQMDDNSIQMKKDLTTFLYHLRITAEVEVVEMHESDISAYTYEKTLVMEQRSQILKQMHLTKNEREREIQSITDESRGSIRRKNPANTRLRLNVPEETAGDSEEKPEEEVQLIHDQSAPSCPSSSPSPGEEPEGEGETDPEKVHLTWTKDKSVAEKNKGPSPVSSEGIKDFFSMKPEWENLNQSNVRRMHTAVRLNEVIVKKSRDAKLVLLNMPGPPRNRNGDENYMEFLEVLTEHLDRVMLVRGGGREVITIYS

Test [12] can be described thus: compound effects on native HEK Tl+ uptake – HEK cells, counterscreen 1, counter-screen for KCC2 modulator project, confirmation (AID 1716;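 active means thallium flux rate significantly above the same plate's solvent-only control wells, beyond their mean plus 3 SD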). To be noted: HEK293 parental cells, thallium flux FluoZin2, ouabain; at 10 µM; baseline-ratio fluorescence slope, 10–20 s after thallium.
Test [13] addresses Solute carrier family 12 member 5 (Homo sapiens) (UniProt Q9H2X9). The experiment in a line: modulation of KCC2 thallium flux in HEK cells – cell-based, ouabain, retest, confirmation (AID 1717;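 active means thallium flux slope beyond 3 SD from same-plate DMSO control mean in most replicates, usually higher, sometimes lower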;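 further: slope of initial-normalized fluorescence between seconds 10 and 20 after thallium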). To be noted: HEK293-KCC2, thallium flux FluoZin2 fluorescence, at 10 µM, bidirectional: low = inhibitor, high = activator.
Test [14] is described as follows: native HEK Tl+ uptake effects, second counter-screen – HEK cells, counterscreen 2, counter-screen for KCC2 modulator project, confirmation (AID 1718;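 active means thallium flux slope above the same plate's solvent-control mean plus 3 SD in both duplicate wells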;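 further: run without ouabain in cells lacking the KCC2 cotransporter; slope of fluorescence scaled to its starting value between 10 and 20 s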). To be noted: HEK293 parental, thallium flux FluoZin-2 fluorescence slope; at 10 µM.
A short description of test [15]: loss of swimming-algae plug formation – whole organism, Chlamydomonas reinhardtii, WT vs cilia-less mutant, absorbance, 96-well, primary screen (AID 463189;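 active means inhibition at or above 50% relative to wild type and mutant plate controls; inactive means inhibition below 50%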;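 further: 0% = wild type cc124 cells in DMSO and 100% = ciliumless bld1 mutant cells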). To be noted: Chlamydomonas reinhardtii gravitaxis, OD600 absorbance, 2 days; at 10 µM; stronger effect = higher value.
Test [16] can be described thus: blockers of RIG-like receptor reporter activation – cell-based, Sendai virus stimulus, luciferase, 10K MLSCN set, TLR/RLR signaling modifier project, primary screen (AID 602276;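 active means inhibition at or above 50% at 10 µM; inactive means inhibition below 50%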;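 further: firefly luciferase from ISG56 promoter only with Renilla not read in this screen; 0% = Sendai virus plus DMSO and 100% = medium plus DMSO without virus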). To be noted: HEK293 RL24 IRF3 luciferase reporter, at 10 µM, stronger effect = higher value.
Test [17] can be described thus: TLR3 IRF3 reporter activation blockers – cell-based, poly I:C stimulus, luciferase, 10K MLSCN set, primary screen (AID 602277;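 active means inhibition of the reporter signal at or above 50%; inactive means inhibition below 50%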). As to conditions: HEK293-TLR3 RL24 IRF3 luciferase reporter, at 10 µM, stronger effect = higher value.
Setting [18] is: measured here: cell density z-score.
Setting [19] is: measured here: nuclear c-Myc green intensity z-score.
Where [20] appears, read: measured here: nuclear pErk red intensity z-score, stronger effect = higher value.

Chain of Voltage-gated potassium channel subunit beta-2 (Rattus norvegicus) (P62483 whole entry, looked up): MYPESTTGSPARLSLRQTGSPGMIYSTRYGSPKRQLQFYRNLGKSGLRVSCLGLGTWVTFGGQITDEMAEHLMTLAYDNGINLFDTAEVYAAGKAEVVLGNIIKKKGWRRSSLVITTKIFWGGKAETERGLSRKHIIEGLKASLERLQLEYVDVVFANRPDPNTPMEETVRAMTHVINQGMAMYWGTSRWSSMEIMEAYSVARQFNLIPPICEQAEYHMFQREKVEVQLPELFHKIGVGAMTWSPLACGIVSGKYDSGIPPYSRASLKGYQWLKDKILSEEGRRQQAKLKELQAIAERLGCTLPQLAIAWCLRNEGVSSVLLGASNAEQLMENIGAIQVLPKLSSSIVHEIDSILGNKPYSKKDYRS

For the compound `CCNCc1cc2cc(C)ccc2[nH]c1=O`, the cell count in [1] is 596. Further, the inhibition was -5.2% (inactive) in test [1]; -107% (inactive) in [3]; 2.71% (inactive) in test [5]; 9.6% (inactive) in test [15]; 3.24% (inactive) in [16]; 16.9% (inactive) in test [17]. The inhibition of aggregation in test [2] was 1.8% (inactive). Also, the nuclei count in test [2] came out at 118%; in test [3] it was 132%. Further, the z-score in test [4] (setting [18]) is 0.581; in [4] (setting [19]), -1.49; in test [4] (setting [20]), -1.38. The fluorescence slope in test [6] is -0.515 (inactive); in test [8], 0.00569 (inactive). In addition, the NADPH fluorescence slope in test [7] is -4.8e-05 (inactive). Moreover, the outcome in test [9] was inactive. In test [10], the normalised thallium flux (F/F0 slope) was 0.00875 (inactive). Also, the normalized thallium flux is 0.00485 (inactive) in the test “PubChem AID 1714” and 0.034 (inactive) in [11]. Further, the thallium flux rate (normalised fluorescence) in [12] is 0.00817 (inactive). For the same compound, the raw Tl+ flux slope (below DMSO = inhibition, above = activation) in test [13] was 0.0185 (inactive). In addition, the thallium flux slope in [14] was 0.0111 (inactive).
For `Cc1ccc(OCC(=O)NNC(=S)NCc2ccccc2)cc1`, in test [10], the normalised thallium flux (F/F0 slope) was 0.00584 (inactive). The normalized thallium flux is 0.0196 (active) in the test “PubChem AID 1714” and 0.0307 (inactive) in test [11]. The thallium flux rate (normalised fluorescence) in [12] was 0.0156 (active). In test [13], the raw Tl+ flux slope (below DMSO = inhibition, above = activation) is 0.0206 (inactive). In [14], the thallium flux slope is 0.0162 (active).
With `O=C(N/N=C/c1ccc(Br)o1)c1cncc(Br)c1`, in test [10], the normalised thallium flux (F/F0 slope) was 0.0115 (active). The normalized thallium flux in the test “PubChem AID 1714” is 0.0326 (active); in [11], 0.0307 (inactive). Also, in [12], the thallium flux rate (normalised fluorescence) is 0.0124 (active). Moreover, the thallium flux slope in [14] is 0.0107 (active).
The corresponding values for `O=C(NNC(=S)NC(=O)c1cn(-c2ccccc2)nc1-c1ccccc1)c1ccncc1` are 0.00764 (inactive), 0.0138 (active), 0.0344 (inactive), 0.0141 (active) and 0.0155 (active).
The corresponding values for `CN(C)CCn1c(=S)[nH]c2ccc(Cl)cc2c1=O` are 0.00617 (inactive), 0.0089 (active), 0.0337 (inactive), 0.0128 (active) and 0.0165 (active).
Take `CNC(=O)/C(=C\C=C\c1ccccc1)NC(=O)c1ccc([N+](=O)[O-])cc1`: the normalised thallium flux (F/F0 slope) in test [10] was 0.00733 (inactive). The normalized thallium flux in the test “PubChem AID 1714” is 0.00498 (inactive); in test [11], 0.0219 (active). For the same compound, the thallium flux rate (normalised fluorescence) in test [12] is 0.00796 (inactive). For the same compound, the raw Tl+ flux slope (below DMSO = inhibition, above = activation) in test [13] is 0.0141 (active). For the same compound, in test [14], the thallium flux slope was 0.0103 (inactive).
As to `C(=N\n1cnnc1)/c1cccnc1`, the cell count in test [1] turned out to be 581. Further, the inhibition in test [1] is 0.9% (inactive); in test [3] it was -64.9% (inactive); in test [5] it was 1.42% (inactive); in [15], 0.59% (inactive); in test [16], -11.4% (inactive); in test [17] it was -7.31% (inactive). Moreover, the inhibition of aggregation in test [2] is 18.4% (inactive). The nuclei count in test [2] stood at 76.7%; in [3], 115%. Moreover, the z-score is 0.785 in [4] (setting [18]), -0.718 in test [4] (setting [19]) and 0.742 in [4] (setting [20]). The figures for the fluorescence slope in [6] and in [8] were -0.457 (inactive) and 0.00428 (inactive), respectively. For the same compound, the NADPH fluorescence slope in [7] was -0.000114 (inactive). Moreover, in test [9], the compound was called inactive. The normalised thallium flux (F/F0 slope) in test [10] was 0.0086 (inactive). In addition, the normalized thallium flux in “PubChem AID 1714” was 0.00647 (inactive); in [11], 0.0321 (inactive). In [12], the thallium flux rate (normalised fluorescence) was 0.0072 (inactive). Moreover, in test [13], the raw Tl+ flux slope (below DMSO = inhibition, above = activation) is 0.021 (inactive). The thallium flux slope in test [14] was 0.0101 (inactive).
